Assay results: ChEMBL document CHEMBL3988442, “University of Dundee, Small-Polar-MMV Screening Library” (2021)
For some of these results: Results with a measured potency or affinity are listed apart.

How the values were obtained:
Set-up in all cases: scale not given: direction of the effect not stated beside the values
[1] = target: Protein translocase subunit SecA (Escherichia coli (strain K12)) (UniProt P10408); assay: Assay to Identify E. coli SecA ATPase Inhibitors; type: functional; settings: 30 µM
Chain of Protein translocase subunit SecA (Escherichia coli (strain K12)) (P10408 whole entry): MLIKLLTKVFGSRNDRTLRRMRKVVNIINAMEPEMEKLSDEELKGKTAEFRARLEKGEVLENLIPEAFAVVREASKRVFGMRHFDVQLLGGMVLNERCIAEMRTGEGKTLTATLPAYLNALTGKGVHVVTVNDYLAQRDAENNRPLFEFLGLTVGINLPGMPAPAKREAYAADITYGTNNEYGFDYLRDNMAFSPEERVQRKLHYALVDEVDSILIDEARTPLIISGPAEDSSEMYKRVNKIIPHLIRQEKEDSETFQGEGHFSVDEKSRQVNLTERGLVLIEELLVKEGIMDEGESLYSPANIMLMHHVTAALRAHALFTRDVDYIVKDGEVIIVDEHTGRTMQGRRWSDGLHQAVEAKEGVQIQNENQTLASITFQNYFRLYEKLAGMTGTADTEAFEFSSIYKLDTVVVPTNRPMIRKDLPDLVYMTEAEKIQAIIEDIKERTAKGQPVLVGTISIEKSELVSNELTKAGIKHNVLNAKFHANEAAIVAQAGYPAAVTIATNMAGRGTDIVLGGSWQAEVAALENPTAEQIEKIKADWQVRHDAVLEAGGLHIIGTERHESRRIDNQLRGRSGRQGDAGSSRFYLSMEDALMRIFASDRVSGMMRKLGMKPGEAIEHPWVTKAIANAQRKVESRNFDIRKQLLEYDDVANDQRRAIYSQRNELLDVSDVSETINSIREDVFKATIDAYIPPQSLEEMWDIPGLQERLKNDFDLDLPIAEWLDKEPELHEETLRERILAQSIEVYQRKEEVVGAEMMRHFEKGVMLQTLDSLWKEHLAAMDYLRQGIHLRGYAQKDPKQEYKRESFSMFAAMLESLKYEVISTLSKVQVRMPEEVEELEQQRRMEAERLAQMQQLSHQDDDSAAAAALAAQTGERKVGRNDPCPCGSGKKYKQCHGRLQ

[2] = target: T1, Ubiquitin-activating enzyme e1, putative (Leishmania donovani (strain BPK282A1)) (UniProt E9BSI1); assay: Leishmania donovani Ubiquitin Activating Enzyme (LdE1); type: functional; settings: 30 µM
T1 sequence (whole entry): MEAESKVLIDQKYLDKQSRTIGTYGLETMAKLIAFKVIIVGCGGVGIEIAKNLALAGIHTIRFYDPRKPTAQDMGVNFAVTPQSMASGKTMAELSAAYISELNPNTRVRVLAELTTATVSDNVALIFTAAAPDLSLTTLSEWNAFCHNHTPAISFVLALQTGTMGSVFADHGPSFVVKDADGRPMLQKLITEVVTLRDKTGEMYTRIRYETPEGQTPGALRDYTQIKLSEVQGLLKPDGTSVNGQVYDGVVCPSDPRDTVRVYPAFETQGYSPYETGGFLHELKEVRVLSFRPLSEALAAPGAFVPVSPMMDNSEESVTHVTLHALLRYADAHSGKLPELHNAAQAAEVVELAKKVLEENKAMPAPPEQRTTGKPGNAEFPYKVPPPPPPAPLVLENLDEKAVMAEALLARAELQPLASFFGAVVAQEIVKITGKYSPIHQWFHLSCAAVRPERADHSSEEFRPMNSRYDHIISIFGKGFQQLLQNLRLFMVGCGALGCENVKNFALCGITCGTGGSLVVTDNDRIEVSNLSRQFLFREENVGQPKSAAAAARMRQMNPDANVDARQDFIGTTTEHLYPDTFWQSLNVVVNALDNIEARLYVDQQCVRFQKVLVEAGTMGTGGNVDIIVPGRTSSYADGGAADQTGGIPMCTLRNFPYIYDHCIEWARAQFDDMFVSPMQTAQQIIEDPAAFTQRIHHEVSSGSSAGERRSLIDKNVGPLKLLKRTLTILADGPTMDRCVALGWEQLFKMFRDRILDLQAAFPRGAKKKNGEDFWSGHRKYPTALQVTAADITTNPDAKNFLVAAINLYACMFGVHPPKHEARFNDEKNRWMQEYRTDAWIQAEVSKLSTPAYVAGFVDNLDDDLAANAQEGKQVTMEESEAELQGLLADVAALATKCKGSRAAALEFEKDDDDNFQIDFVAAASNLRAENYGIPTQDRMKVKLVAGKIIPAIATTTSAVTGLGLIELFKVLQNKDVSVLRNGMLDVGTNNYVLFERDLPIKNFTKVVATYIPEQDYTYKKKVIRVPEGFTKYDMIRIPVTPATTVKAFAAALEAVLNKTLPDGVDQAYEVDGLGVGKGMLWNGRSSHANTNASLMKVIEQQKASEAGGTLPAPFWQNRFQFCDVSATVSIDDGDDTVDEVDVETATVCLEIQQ

[3] = target: AMP-activated protein kinase, AMPK (Homo sapiens) (UniProt P54646+O43741+P54619+Q9UGJ0+Q9Y478+Q13131+Q9UGI9); assay: AMP-dependent Kinase enzyme assay. An in vitro enzyme assay that detects ADP turnover that is directly proportional to AMPK activity. This uses naive AMPK that is activated during the assay with MK-8722; type: functional; settings: 30 µM
[4] = target: Sialic acid-binding Ig-like lectin 9 (Homo sapiens) (UniProt Q9Y336); assay: Hs-Siglec9 ALPHAscreen SOP 20170721; settings: 10 µM
Chain of Sialic acid-binding Ig-like lectin 9 (Homo sapiens) (Q9Y336 whole entry): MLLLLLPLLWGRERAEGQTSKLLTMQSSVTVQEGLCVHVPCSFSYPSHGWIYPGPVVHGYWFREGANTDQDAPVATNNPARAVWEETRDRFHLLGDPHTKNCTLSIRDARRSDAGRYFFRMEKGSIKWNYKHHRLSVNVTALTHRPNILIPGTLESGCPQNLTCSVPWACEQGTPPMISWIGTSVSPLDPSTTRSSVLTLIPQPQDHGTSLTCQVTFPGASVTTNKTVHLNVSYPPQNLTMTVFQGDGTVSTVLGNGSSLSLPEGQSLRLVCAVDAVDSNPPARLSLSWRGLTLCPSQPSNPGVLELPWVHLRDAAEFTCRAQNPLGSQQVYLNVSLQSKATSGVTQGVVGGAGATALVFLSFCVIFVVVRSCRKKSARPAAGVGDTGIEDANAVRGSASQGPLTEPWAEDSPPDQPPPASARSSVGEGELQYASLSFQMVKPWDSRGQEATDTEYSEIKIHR

Trypanosoma cruzi = assay: Trypanosoma cruzi phosphomannomutase and mannose-1-phosphate guanylyltransferase assay; type: functional; settings: 10 µM
[5] = target: T2, Arginase-2, mitochondrial (Homo sapiens) (UniProt P78540); assay: in vitro enzyme assay to detect the production of urea directly proportional to the activity of Arginase II; type: functional; settings: 33.3 µM; further: in the data most compounds retested in dose-response had high values
T2 sequence (whole entry): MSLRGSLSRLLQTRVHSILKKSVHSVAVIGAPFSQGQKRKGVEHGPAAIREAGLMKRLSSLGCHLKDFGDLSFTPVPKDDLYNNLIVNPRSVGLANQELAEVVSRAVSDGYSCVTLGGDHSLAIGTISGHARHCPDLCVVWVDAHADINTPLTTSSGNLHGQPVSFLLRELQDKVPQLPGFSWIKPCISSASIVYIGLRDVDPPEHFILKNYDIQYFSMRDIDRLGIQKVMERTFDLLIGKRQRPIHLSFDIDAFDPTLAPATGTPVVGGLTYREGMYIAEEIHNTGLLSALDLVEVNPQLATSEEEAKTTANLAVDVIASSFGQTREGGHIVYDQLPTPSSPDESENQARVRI

[6] = target: T3, Proteasome subunit beta (Trypanosoma cruzi) (UniProt O96673); assay: Trypanosoma cruzi proteasome chymotrypsin-like activity (TcProtChymo) assay.; further: in the data most compounds retested in dose-response had high values; type: functional; settings: 9.37 µM
T3 sequence (whole entry): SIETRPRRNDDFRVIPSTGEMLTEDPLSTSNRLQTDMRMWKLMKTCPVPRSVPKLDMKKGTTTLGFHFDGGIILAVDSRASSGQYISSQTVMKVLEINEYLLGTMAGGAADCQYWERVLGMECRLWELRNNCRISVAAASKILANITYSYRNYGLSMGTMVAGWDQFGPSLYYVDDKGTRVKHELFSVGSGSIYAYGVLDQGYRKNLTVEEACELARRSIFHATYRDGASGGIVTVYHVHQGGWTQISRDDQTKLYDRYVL

Homo sapiens = species: Homo sapiens; assay: To identify inhibition of the IFN signalling (Jak-Stat) pathway via expression of an eGFP reporter gene under the control of an IFN-stimulated response element (ISRE) containing MxA promoter.; type: functional; settings: 30 µM
[7] = target: T4, Tyrosyl-tRNA synthetase, putative (Trypanosoma cruzi (strain CL Brener)) (UniProt Q4DSP6); assay: Trypanosoma cruzi tyrosyl tRNA synthetase (TcYRS) _High Tyrosine SOP; type: functional; settings: 30 µM; further: in the data most compounds retested in dose-response had high values
T4 sequence (whole entry): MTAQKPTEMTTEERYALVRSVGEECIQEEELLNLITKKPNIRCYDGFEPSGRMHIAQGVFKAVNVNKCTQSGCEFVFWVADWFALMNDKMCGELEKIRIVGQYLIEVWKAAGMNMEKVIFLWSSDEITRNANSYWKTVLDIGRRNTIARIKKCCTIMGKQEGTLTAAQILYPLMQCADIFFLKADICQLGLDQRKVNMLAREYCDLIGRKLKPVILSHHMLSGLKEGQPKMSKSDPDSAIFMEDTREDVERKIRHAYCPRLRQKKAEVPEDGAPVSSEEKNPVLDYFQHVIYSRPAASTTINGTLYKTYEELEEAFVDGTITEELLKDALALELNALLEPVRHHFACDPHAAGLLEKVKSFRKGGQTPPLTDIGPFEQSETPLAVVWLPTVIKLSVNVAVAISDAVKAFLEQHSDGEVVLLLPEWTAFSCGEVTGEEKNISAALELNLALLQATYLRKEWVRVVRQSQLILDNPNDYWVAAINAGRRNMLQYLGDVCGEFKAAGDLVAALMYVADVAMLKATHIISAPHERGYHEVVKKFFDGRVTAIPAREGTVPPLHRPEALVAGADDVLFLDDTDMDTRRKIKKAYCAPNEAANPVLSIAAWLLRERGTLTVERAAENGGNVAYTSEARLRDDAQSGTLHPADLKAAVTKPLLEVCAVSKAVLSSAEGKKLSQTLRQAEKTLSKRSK

[8] = target: T4, Tyrosyl-tRNA synthetase, putative (Trypanosoma cruzi (strain CL Brener)); assay: Trypanosoma cruzi tyrosyl tRNA synthetase (TcYRS) SOP; type: functional; settings: 30 µM
[9] = target: Chromo domain-containing protein 1 (Saccharomyces cerevisiae (strain ATCC 204508 / S288c) (Baker's yeast)) (UniProt P32657); assay: ScCHD-1 Enzyme Inhibition Assay; type: functional; settings: 30 µM; further: in the data most compounds retested in dose-response had high values
Chain of Chromo domain-containing protein 1 (Saccharomyces cerevisiae (strain ATCC 204508 / S288c) (Baker's yeast)) (P32657 whole entry, the tested form may be a part): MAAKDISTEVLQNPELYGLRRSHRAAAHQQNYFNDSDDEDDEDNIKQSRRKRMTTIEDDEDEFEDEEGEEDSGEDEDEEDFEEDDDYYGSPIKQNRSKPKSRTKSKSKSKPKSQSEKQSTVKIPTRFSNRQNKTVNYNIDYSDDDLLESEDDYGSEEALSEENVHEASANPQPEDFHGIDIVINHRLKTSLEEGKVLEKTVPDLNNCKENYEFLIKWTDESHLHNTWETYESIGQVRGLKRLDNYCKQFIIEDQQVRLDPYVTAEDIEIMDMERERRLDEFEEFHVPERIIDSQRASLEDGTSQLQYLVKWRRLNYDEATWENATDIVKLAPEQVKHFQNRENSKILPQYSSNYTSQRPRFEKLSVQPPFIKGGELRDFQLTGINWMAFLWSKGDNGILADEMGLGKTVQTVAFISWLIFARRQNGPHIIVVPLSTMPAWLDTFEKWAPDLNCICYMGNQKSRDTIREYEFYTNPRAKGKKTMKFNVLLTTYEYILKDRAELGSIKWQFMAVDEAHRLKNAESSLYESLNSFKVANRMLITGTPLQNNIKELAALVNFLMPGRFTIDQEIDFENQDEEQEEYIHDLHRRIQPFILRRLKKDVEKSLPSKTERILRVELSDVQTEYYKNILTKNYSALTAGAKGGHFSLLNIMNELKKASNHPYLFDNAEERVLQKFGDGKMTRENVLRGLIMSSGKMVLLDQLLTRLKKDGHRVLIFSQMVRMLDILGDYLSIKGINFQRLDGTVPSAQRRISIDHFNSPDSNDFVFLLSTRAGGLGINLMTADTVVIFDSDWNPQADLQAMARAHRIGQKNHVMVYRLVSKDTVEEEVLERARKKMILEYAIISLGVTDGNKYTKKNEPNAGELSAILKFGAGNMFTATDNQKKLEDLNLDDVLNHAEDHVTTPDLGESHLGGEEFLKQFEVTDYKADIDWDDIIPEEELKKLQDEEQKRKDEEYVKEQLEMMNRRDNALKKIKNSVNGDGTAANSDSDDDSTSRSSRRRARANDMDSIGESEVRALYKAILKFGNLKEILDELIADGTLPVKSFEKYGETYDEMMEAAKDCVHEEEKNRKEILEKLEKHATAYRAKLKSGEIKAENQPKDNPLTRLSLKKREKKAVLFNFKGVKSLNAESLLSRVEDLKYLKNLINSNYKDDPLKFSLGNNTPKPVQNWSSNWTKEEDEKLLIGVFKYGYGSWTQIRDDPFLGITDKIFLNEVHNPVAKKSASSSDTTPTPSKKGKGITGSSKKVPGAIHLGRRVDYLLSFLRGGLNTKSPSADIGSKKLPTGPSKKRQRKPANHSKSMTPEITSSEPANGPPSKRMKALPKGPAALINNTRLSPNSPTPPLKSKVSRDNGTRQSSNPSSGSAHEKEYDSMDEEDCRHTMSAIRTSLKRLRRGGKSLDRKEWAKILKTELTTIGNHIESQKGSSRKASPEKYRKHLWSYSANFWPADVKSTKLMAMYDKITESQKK

Row | SMILES | Percent Effect [1] [%] | Percent Effect [2] [%] | Percent Effect [3] [%] | Percent Effect [4] [%] | Percent Effect (Trypanosoma cruzi) [%] | Percent Effect [5] [%] | Percent Effect [6] [%] | Percent Effect (Homo sapiens) [%] | Percent Effect [7] [%] | Percent Effect [8] [%] | Percent Effect [9] [%]
1 | Cc1nc2ccccn2c1CN(Cc1cccnc1)CC1CCCO1 (stereo not drawn) | -1.83 | -2.74 | 2.15 | 0.744 | -6.27 | 0.455 | 7.63 | 13.7 | -2.15 | -2.5 | -1.23
2 | O=C(c1ccc[nH]1)N1CCC2(CC1)C(=O)Nc1ccccc12 | -3.56 | 16.2 | -2.52 | 18 | 6.35 | 4.22 | 10.7 | -3.84 | 5.38 | 23.5 | -5.84
3 | CC(C)CN1CCC2(C=C(C(=O)N3CCCC3)c3ccccc32)CC1 | -2.44 | 0 | -1.76 | 3.68 | -6.76 | -56.8 | 7.35 | 1.33 | 5.21 | 10 | -7.39
4 | CN1C(=O)C(C)(C)COc2cc(NS(=O)(=O)Cc3ccccc3)ccc21 | -1.91 | 16.4 | -12.8 | -8.62 | 3.72 | -2.73 | 15.6 | 57.7 | 7.53 | 12.5 | -6.62
5 | O=C1CO[C@@H]2CN(CC3CCOCC3)C[C@H]2N1CC1CC1 | -3.37 | 10.8 | 5.33 | -0.714 | -5.18 | 5.41 | 20.1 | 10.6 | 5.41 | 17.9 | 3.58
6 | COc1ccc(CN2C[C@H](OCC3CCOCC3)[C@H]3COC[C@H]32)cc1 | -0.325 | 0 | -1.04 | 9.22 | -0.992 | -3.99 | 15.3 | 3.85 | 11.5 | 11.1 | -1.49
7 | Cc1nc(C)c(CNC(=O)NC(c2nnc3n2CCC3)C(C)C)s1 (stereo not drawn) | -6.15 | 0 | -0.521 | 1.26 | -4.1 | -2.08 | 12.8 | 8.88 | 5.94 | 11 | -0.921
8 | Cn1cnc2c1C(COCc1cccnc1)N(Cc1ccccn1)CC2 (stereo not drawn) | -3.69 | 8 | -12.6 | 2.61 | 7.53 | -51.8 | 5.47 | 3.9 | 4.17 | -55 | -7.17
